Among all 5,500 compounds or so, about 2,000 (36%) were called active. Another 18% or so got no clear call; they are omitted. No stated cut-off is given here; in the data, active means normalized growth mostly below about 0.91 (no sharp cut-off); inconclusive means no clear call, values can overlap the other calls; inactive means mostly above about 0.92. This is one part of the list.
Experiment: chemical genetic growth profiling, strain panel (AID 1159580);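 further: tested at 20 µM; growth read once vehicle control cultures reached saturation at 30 °C; 1 = growth at the plate median or of vehicle wells; lower values mean less growth of the strain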
Conditions: growth OD

Measured: normalized growth

Cc1cc(NC(=O)C2=C(O)c3ccccc3S(=O)(=O)N2C)no1
active: S. cerevisiae deletion strains, locus YKL068W, hits give low values 0.924 | S. cerevisiae deletion strains, locus YKL085W, strain MDH1 (second series), hits give low values 0.906 | S. cerevisiae deletion strains, locus YKL085W, strain MDH1, hits give low values 0.906
inactive: S. cerevisiae deletion strains, locus YJR066W, strain TOR1, hits give low values 0.893 | S. cerevisiae deletion strains, locus YKL009W, strain mrt4, hits give low values 0.928 | S. cerevisiae deletion strains, locus YKL160W, strain elf1, hits give low values 0.996 | S. cerevisiae deletion strains, locus YKL190W, strain CNB1, hits give low values 0.976 | S. cerevisiae deletion strains, locus YKR001C, strain vps1, hits give low values 0.973 | S. cerevisiae deletion strains, locus YKR026C, strain gcn3, hits give low values 0.956 | S. cerevisiae deletion strains, locus YKR091W, strain srl3, hits give low values 0.95 | S. cerevisiae deletion strains, locus YLL001W, strain dnm1, hits give low values 0.992 | S. cerevisiae deletion strains, locus YLL026W, hits give low values 0.968 | S. cerevisiae deletion strains, locus YLL041C, strain sdh2, hits give low values 0.96 | S. cerevisiae deletion strains, locus YLR027C, strain aat2, hits give low values 0.975 | S. cerevisiae deletion strains, locus YLR039C, strain RIC1, hits give low values 0.96 | S. cerevisiae deletion strains, locus YLR058C, strain SHM2, hits give low values 0.984 | S. cerevisiae deletion strains, locus YLR102C, strain apc9, hits give low values 0.95 | S. cerevisiae deletion strains, locus YLR113W, strain HOG1, hits give low values 0.929 | S. cerevisiae deletion strains, locus YLR221C, strain rsa3, hits give low values 0.968 | S. cerevisiae deletion strains, locus YLR258W, strain gsy2, hits give low values 0.971 | S. cerevisiae deletion strains, locus YLR262C, strain YPT6 (second series), hits give low values 0.999 | S. cerevisiae deletion strains, locus YLR262C, strain YPT6, hits give low values 0.977 | S. cerevisiae deletion strains, locus YLR268W, strain sec22, hits give low values 0.969 | S. cerevisiae deletion strains, locus YLR320W, strain mms22, hits give low values 0.955 | S. cerevisiae deletion strains, locus YLR330W, strain CHS5, hits give low values 0.962 | S. cerevisiae deletion strains, locus YLR342W, strain FKS1 (second series), hits give low values 1.01 | S. cerevisiae deletion strains, locus YLR342W, strain FKS1, hits give low values 0.975 | S. cerevisiae deletion strains, locus YLR357W, strain rsc2, hits give low values 0.994 | S. cerevisiae deletion strains, locus YLR370C, strain arc18, hits give low values 0.98 | S. cerevisiae deletion strains, locus YLR371W, strain rom2, hits give low values 0.967 | S. cerevisiae deletion strains, locus YLR384C, strain iki3, hits give low values 0.954 | S. cerevisiae deletion strains, locus YLR418C, strain cdc73, hits give low values 0.951 | S. cerevisiae deletion strains, locus YML016C, strain PPZ1, hits give low values 0.987 | S. cerevisiae deletion strains, locus YML032C, strain rad52, hits give low values 0.985 | S. cerevisiae deletion strains, locus YML120C, strain ndi1, hits give low values 0.947 | S. cerevisiae deletion strains, locus YML124C, strain tub3, hits give low values 0.954 | S. cerevisiae deletion strains, locus YMR058W, strain fet3, hits give low values 0.976 | S. cerevisiae deletion strains, locus YMR078C, strain ctf18, hits give low values 0.924 | S. cerevisiae deletion strains, locus YMR125W, strain sto1, hits give low values 0.955 | S. cerevisiae deletion strains, locus YMR129W, hits give low values 0.956 | S. cerevisiae deletion strains, locus YMR205C, strain PFK2, hits give low values 0.989 | S. cerevisiae deletion strains, locus YMR223W, strain ubp8, hits give low values 0.944 | S. cerevisiae deletion strains, locus YMR231W, strain pep5, hits give low values 0.967 | S. cerevisiae deletion strains, locus YMR307W, strain GAS1, hits give low values 0.961 | S. cerevisiae deletion strains, locus YNL067W, strain RPL9B, hits give low values 1.01 | S. cerevisiae deletion strains, locus YNL071W, strain lat1, hits give low values 0.976 | S. cerevisiae deletion strains, locus YNL183C, strain NPR1, hits give low values 0.879 | S. cerevisiae deletion strains, locus YNL209W, strain ssb2, hits give low values 0.96 | S. cerevisiae deletion strains, locus YNL233W, strain BNI4, hits give low values 1.04 | S. cerevisiae deletion strains, locus YNL248C, strain rpa49, hits give low values 0.973 | S. cerevisiae deletion strains, locus YNL250W, strain rad50, hits give low values 0.908 | S. cerevisiae deletion strains, locus YNL271C, strain bni1, hits give low values 0.923 | S. cerevisiae deletion strains, locus YNL298W, strain CLA4, hits give low values 0.923 | S. cerevisiae deletion strains, locus YNL307C, strain MCK1, hits give low values 0.947 | S. cerevisiae deletion strains, locus YNL322C, strain KRE1 (second series), hits give low values 0.953 | S. cerevisiae deletion strains, locus YNL322C, strain KRE1, hits give low values 0.978 | S. cerevisiae deletion strains, locus YNR049C, strain mso1, hits give low values 0.967 | S. cerevisiae deletion strains, locus YNR052C, strain pop2, hits give low values 0.955 | S. cerevisiae deletion strains, locus YOL006C, strain TOP1, hits give low values 1.03 | S. cerevisiae deletion strains, locus YOL012C, strain htz1 1.14 | S. cerevisiae deletion strains, locus YOL147C, strain pex11, hits give low values 0.942 | S. cerevisiae deletion strains, locus YOR001W, strain rrp6, hits give low values 0.997 | S. cerevisiae deletion strains, locus YOR061W, strain CKA2, hits give low values 0.992 | S. cerevisiae deletion strains, locus YOR069W, strain VPS5, hits give low values 0.972 | S. cerevisiae deletion strains, locus YOR070C, strain gyp1, hits give low values 0.971 | S. cerevisiae deletion strains, locus YOR080W, strain dia2, hits give low values 0.974 | S. cerevisiae deletion strains, locus YOR083W, strain WHI5, hits give low values 0.964 | S. cerevisiae deletion strains, locus YOR106W, strain vam3, hits give low values 0.996 | S. cerevisiae deletion strains, locus YOR136W, strain idh2, hits give low values 0.978 | S. cerevisiae deletion strains, locus YOR144C, strain elg1, hits give low values 0.956 | S. cerevisiae deletion strains, locus YOR184W, strain ser1, hits give low values 0.945 | S. cerevisiae deletion strains, locus YOR231W, strain MKK1, hits give low values 0.993 | S. cerevisiae deletion strains, locus YOR265W, strain rbl2, hits give low values 0.966 | S. cerevisiae deletion strains, locus YOR270C, strain vph1, hits give low values 0.969 | S. cerevisiae deletion strains, locus YOR290C, strain snf2, hits give low values 0.977 | S. cerevisiae deletion strains, locus YOR316C, strain cot1, hits give low values 0.94 | S. cerevisiae deletion strains, locus YPL051W, strain arl3, hits give low values 0.989 | S. cerevisiae deletion strains, locus YPL078C, strain atp4, hits give low values 0.981 | S. cerevisiae deletion strains, locus YPL106C, strain sse1, hits give low values 0.954 | S. cerevisiae deletion strains, locus YPL240C, strain hsp82, hits give low values 0.973 | S. cerevisiae deletion strains, locus YPL256C, strain CLN2, hits give low values 0.905 | S. cerevisiae deletion strains, locus YPR119W, strain clb2, hits give low values 0.945 | S. cerevisiae deletion strains, locus YPR141C, strain kar3, hits give low values 0.919 | S. cerevisiae deletion strains, locus YPR163C, strain tif3, hits give low values 0.931 | S. cerevisiae deletion strains, locus YPR167C, strain met16, hits give low values 0.943 | S. cerevisiae deletion strains, strain wtn01, hits give low values 0.961 | S. cerevisiae strains, strain wild type, hits give low values 0.983

— PubChem BioAssay AID1159580 (chemical genetic matrix, 2015)
